Outcome and AC50 data for 7 compounds are collected here from PubChem BioAssay (EPA / NIEHS).

Active and inactive are the calls of the source. Rule for the calls: active = hit-call score of the fitted dose curve at least 0.9, where 1 is the maximum; inactive = score below 0.9.

Assay [1] in a line: ATG_E_Box_CIS: Attagene CIS-FACTORIAL HepG2 Assay for human Enhancer Box (E-box) (AID 2282936). Conditions: HepG2 E-box cis-reporter transcription, actives raise or lower the signal. Summed up:
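HepG2 cells transiently transfected with multiplexed cis-element reporter units, dosed 24 h; reporter mRNA quantified by RT-PCR, 6-FAM labelling, HpaI digestion and capillary electrophoresis. E-box (USF1) signal fitted bidirectionally vs DMSO.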

Assay [2] is described as follows: ATG_M_61_CIS: Attagene CIS-FACTORIAL HepG2 Assay for M61 Transcription Factor (Internal Marker) (AID 2282937). The following applies: HepG2 Attagene CIS-FACTORIAL M61 internal marker reporter; actives raise or lower the signal. In a few lines: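 Human liver HepG2, transient MRTU transfection (cis promoter elements), 24 h compound. Total RNA → oligo(dT) RT → PCR → FAM label → HpaI → CE. Internal background marker; bidirectional fitting, DMSO = baseline.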

The nature of assay [3]: ATG_EGR_CIS: Attagene CIS-FACTORIAL HepG2 Assay for human Early Growth Response 1 (EGR1) (AID 2282938). The following applies: HepG2 Attagene CIS-FACTORIAL EGR reporter mRNA; actives raise or lower the signal. In a few lines:
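Transient transfection of human HepG2 with multiple cis-regulated reporter units, chemical exposure 24 h, total RNA isolated. Reverse transcription, PCR, fluorescent labelling and capillary electrophoresis quantify reporter transcripts; activity fitted bidirectionally against DMSO.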

Assay [4] can be described thus: ATG_M_19_CIS: Attagene CIS-FACTORIAL HepG2 Assay for M19 Transcription Factor (Internal Marker) (AID 2282939). Conditions: HepG2 Attagene CIS-FACTORIAL M19 internal marker reporter; actives raise or lower the signal. Summed up: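 Readout: fluorescent reporter-transcript fragments by capillary electrophoresis after RT-PCR. Human HepG2 liver cells carried transfected MRTU constructs reporting endogenous transcription-factor activity; exposure 24 h. Gain or loss of signal fitted relative to DMSO.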

Assay [5] can be described thus: ATG_ERE_CIS: Attagene CIS-FACTORIAL HepG2 Assay for Estrogen Response Element (ERE) (AID 2282940). The following applies: HepG2 ERE cis-reporter, Attagene RNA transcript; actives raise or lower the signal. Summed up: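 Readout: reporter mRNA induction by RT-PCR, FAM-labelled primer extension, HpaI digestion and capillary electrophoresis, 24 h after dosing transfected HepG2 cells. Endogenous transcription factors act on cis-element-regulated reporters. Gain or loss fitted against DMSO.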

Assay [6] in a line: ATG_Ets_CIS: Attagene CIS-FACTORIAL HepG2 Assay for human Erythroblast Transformation Specific (ETS) (AID 2282941). The following applies: HepG2 ETS cis-reporter transcription, actives raise or lower the signal. In a few lines: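 After transient cis-reporter transfection, HepG2 cells receive test chemical for 24 h. Reporter mRNA levels, measured by RT-PCR and capillary electrophoresis fluorescence, are analysed bidirectionally relative to the DMSO baseline.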

Assay [7] has as its target Hepatocyte nuclear factor 3-beta (Homo sapiens) (UniProt Q9Y261). Briefly: ATG_FoxA2_CIS: Attagene CIS-FACTORIAL HepG2 Assay for human Forkhead box A2 (FOXA2) (AID 2282942). The following applies: HepG2 cis-reporter transcription factor activity, 24 h; actives raise or lower the signal. In a few lines: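 Transient MRTU transfection of HepG2 liver cells; 24 h treatment; total RNA → oligo(dT) RT → PCR → FAM primer extension → HpaI cut → CE. Bidirectional fit vs DMSO.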

A short description of assay [8]: ATG_FoxO_CIS: Attagene CIS-FACTORIAL HepG2 Assay for human Forkhead box O (FoxO) (AID 2282943). The following applies: HepG2 Attagene cis-reporter, FoxO element, mRNA; actives raise or lower the signal. In a few lines: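 Transfected HepG2 reporter cells exposed to test chemical for 24 h; reporter RNA measured by reverse transcription, PCR and fluorescent capillary electrophoresis; curves fitted for increases and decreases against DMSO.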

Assay [9] in a line: ATG_GATA_CIS: Attagene CIS-FACTORIAL HepG2 Assay for human GATA Binding Protein (AID 2282944). The following applies: HepG2 GATA cis-element reporter, Attagene multiplex mRNA; actives raise or lower the signal. In a few lines: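 Read-out: fluorescent reporter mRNA fragments resolved by capillary electrophoresis after RT-PCR. Human liver HepG2 cells carried transiently transfected cis-regulated reporter constructs; chemicals incubated 24 h; gain or loss of signal fitted relative to DMSO.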

Assay [10] in a line: ATG_GLI_CIS: Attagene CIS-FACTORIAL HepG2 Assay for human Zinc Finger Protein GLI1 (AID 2282945). The following applies: HepG2, Attagene cis-factorial reporter mRNA, GLI element; actives raise or lower the signal. In a few lines:
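Transiently transfected HepG2 cells report endogenous transcription factor activity via cis-element-driven reporter units. After 24 h compound exposure, reporter mRNA was measured by RT-PCR with capillary electrophoresis; bidirectional fitting against DMSO baseline.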

Assay [11] concerns the target Bile acid receptor (Homo sapiens) (UniProt Q96RI1). The assay can be described thus: ATG_IR1_CIS: Attagene CIS-FACTORIAL HepG2 Assay for human Nuclear Receptor Subfamily 1 Group H Member 4 (NR1H4), IR1 submotif (AID 2282946). Conditions: IR1 reporter transcription, actives raise or lower the signal. Summed up:
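HepG2 cells transiently transfected with multiple cis-promoter-driven reporter units to measure endogenous transcription factor activity; 24 h exposure. Reporter mRNA read by RT-PCR, FAM labelling, HpaI digestion and capillary electrophoresis. Bidirectional fit versus DMSO.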

The nature of assay [12]: ATG_GRE_CIS: Attagene CIS-FACTORIAL HepG2 Assay for human Glucocorticoid Response Elements (GRE) (AID 2282947). Conditions: HepG2 GRE cis-reporter, Attagene multiplex mRNA; actives raise or lower the signal. In a few lines:
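Transiently transfected HepG2 cells carrying GRE cis-reporter units (endogenous TF activity) dosed 24 h; reporter mRNA quantified by RT-PCR, 6-FAM labelling, HpaI digestion and capillary electrophoresis. Bidirectional fit versus DMSO baseline.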

A short description of assay [13]: ATG_ISRE_CIS: Attagene CIS-FACTORIAL HepG2 Assay for human Interferon Regulatory Factor 1 (IRF1) binding to an Interferon-Stimulated Response Element (ISRE) (AID 2282948). The following applies: HepG2 ISRE cis-reporter (Attagene), mRNA transcription readout; actives raise or lower the signal. In a few lines: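 Quantitation relies on labelled RT-PCR fragments separated by capillary electrophoresis. Human HepG2 cells bearing cis-promoter reporter constructs were treated 24 h; DMSO served as baseline for bidirectional fitting.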

A short description of assay [14]: ATG_M_32_CIS: Attagene CIS-FACTORIAL HepG2 Assay for M32 Transcription Factor (Internal Marker) (AID 2282949).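 Note: background control marker of the multiplexed CIS panel rather than a real target.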 Conditions: HepG2 Attagene cis-factorial M32 reporter, mRNA; actives raise or lower the signal. In a few lines:
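Fluorescent capillary electrophoresis peaks of HpaI-digested, FAM-labelled RT-PCR reporter products give the signal. Source: transiently transfected human liver HepG2 cells, 24 h after chemical dosing; bidirectional fitting against DMSO.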

Assay [15] is described as follows: ATG_M_06_CIS: Attagene CIS-FACTORIAL HepG2 Assay for M06 Transcription Factor (Internal Marker) (AID 2282950). Conditions: HepG2 Attagene CIS-FACTORIAL M06 internal marker reporter; actives raise or lower the signal. Summed up: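 Terse: HepG2, transient MRTU transfection (FuGene 6), 24 h dosing; total RNA, oligo(dT) RT, PCR, FAM label, HpaI cut, capillary electrophoresis; bidirectional fit vs DMSO baseline; background-control endpoint.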

The target in assay [16] is Hypoxia-inducible factor 1-alpha (Homo sapiens) (UniProt Q16665). Briefly: ATG_HIF1a_CIS: Attagene CIS-FACTORIAL HepG2 Assay for human Hypoxia Inducible Factor 1 (HIF1A) (AID 2282951). The following applies: HepG2 Attagene cis-factorial HIF1a reporter transcription; actives raise or lower the signal. Summed up: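 Transient MRTU transfection of human HepG2 liver cells, 24 h compound treatment, then total RNA isolation, oligo(dT) reverse transcription, PCR amplification, fluorescent labelling and capillary electrophoresis of reporter fragments. Gain or loss relative to DMSO.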

In assay [17] the target is Hepatocyte nuclear factor 6 (Homo sapiens) (UniProt Q9UBC0). Briefly: ATG_HNF6_CIS: Attagene CIS-FACTORIAL HepG2 Assay for human Hepatocyte Nuclear Factor 6 (HNF6) (AID 2282952). Conditions: HepG2 Attagene cis-factorial HNF6 reporter transcription; actives raise or lower the signal. In a few lines:
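HepG2, transient MRTU transfection (cis promoters); 24 h chemical exposure; total RNA → oligo(dT) RT → PCR → 6-FAM labelling → HpaI cut → CE; bidirectional fit vs DMSO.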

For assay [18], the target named is Heat shock factor protein 1 (Homo sapiens) (UniProt Q00613). Briefly: ATG_HSE_CIS: Attagene CIS-FACTORIAL HepG2 Assay for human Heat Shock Transcription Factor 1 (HSE) (AID 2282953). The following applies: HepG2 HSE cis-reporter, Attagene RNA transcription; actives raise or lower the signal. Summed up: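 Read-out: fluorescence of reporter-specific RT-PCR fragments separated by capillary electrophoresis. HepG2 carrying transfected cis-element reporter units; 24 h dosing; activity fitted in both directions relative to DMSO baseline.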

The nature of assay [19]: ATG_MRE_CIS: Attagene CIS-FACTORIAL HepG2 Assay for human Metal Responsive Element (MRE) (AID 2282954). The following applies: HepG2 MRE cis-reporter transcription, Attagene multiplex; actives raise or lower the signal. In a few lines:
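HepG2 cells transiently transfected with cis-element-driven reporter units; mRNA measured 24 h after dosing. Reporter transcripts quantified by RT-PCR, FAM labelling, HpaI digestion and capillary electrophoresis; bidirectional fit versus DMSO.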

Assay [20] can be described thus: ATG_PBREM_CIS: Attagene CIS-FACTORIAL HepG2 Assay for human Phenobarbital-responsive Enhancer Module (PBREM) (AID 2282955). The following applies: HepG2 PBREM cis-reporter, Attagene multiplexed transcription; actives raise or lower the signal. In a few lines:
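Endogenous transcription factors in human liver HepG2 cells drive a PBREM cis-element reporter, whose transcript level after 24 h treatment is quantified by RT-PCR with capillary electrophoresis; activity fitted in both directions against DMSO.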

Sequence of Hepatocyte nuclear factor 6 (Homo sapiens) (Q9UBC0 whole entry, looked up): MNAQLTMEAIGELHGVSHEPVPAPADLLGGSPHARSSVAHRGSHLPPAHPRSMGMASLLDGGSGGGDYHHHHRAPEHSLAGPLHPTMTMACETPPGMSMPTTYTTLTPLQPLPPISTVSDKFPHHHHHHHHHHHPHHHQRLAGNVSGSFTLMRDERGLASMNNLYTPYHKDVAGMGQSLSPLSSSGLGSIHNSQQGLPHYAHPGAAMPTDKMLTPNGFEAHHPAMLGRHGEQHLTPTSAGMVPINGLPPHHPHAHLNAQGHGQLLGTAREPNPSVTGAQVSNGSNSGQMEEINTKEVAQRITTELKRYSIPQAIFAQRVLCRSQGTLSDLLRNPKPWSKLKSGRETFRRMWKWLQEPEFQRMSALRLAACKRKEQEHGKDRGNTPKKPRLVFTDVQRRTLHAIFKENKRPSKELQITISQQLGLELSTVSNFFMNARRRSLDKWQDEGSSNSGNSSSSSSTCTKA
Sequence of Bile acid receptor (Homo sapiens) (Q96RI1 whole entry, looked up): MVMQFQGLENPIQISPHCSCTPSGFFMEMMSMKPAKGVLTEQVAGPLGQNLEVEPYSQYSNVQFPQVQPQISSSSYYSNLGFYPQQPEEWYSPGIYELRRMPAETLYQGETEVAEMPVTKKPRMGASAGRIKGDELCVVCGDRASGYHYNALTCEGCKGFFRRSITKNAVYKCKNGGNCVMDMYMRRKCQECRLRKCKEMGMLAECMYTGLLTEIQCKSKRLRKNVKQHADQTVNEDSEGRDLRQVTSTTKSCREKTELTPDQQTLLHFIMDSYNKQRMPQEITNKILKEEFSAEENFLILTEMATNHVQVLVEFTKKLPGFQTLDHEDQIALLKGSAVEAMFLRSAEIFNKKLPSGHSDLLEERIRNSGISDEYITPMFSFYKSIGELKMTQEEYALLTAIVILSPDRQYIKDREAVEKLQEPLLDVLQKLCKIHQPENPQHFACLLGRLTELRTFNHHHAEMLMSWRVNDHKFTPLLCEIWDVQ
Sequence of Heat shock factor protein 1 (Homo sapiens) (Q00613 whole entry, looked up, the tested form may be a part): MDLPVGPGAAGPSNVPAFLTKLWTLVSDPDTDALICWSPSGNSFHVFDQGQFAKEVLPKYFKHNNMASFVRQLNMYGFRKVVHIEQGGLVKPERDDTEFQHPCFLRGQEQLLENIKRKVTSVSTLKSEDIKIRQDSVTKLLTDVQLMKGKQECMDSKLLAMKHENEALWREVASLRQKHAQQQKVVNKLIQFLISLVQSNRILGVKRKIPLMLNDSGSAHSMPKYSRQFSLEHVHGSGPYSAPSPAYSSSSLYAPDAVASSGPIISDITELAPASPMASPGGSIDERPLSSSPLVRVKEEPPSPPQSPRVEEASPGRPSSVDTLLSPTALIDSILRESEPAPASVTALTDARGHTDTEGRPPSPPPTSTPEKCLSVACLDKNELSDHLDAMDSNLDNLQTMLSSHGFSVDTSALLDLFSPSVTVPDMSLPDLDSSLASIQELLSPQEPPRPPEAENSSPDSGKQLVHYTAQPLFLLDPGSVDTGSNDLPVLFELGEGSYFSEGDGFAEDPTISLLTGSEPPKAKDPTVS
Sequence of Hypoxia-inducible factor 1-alpha (Homo sapiens) (Q16665 whole entry, looked up, the tested form may be a part): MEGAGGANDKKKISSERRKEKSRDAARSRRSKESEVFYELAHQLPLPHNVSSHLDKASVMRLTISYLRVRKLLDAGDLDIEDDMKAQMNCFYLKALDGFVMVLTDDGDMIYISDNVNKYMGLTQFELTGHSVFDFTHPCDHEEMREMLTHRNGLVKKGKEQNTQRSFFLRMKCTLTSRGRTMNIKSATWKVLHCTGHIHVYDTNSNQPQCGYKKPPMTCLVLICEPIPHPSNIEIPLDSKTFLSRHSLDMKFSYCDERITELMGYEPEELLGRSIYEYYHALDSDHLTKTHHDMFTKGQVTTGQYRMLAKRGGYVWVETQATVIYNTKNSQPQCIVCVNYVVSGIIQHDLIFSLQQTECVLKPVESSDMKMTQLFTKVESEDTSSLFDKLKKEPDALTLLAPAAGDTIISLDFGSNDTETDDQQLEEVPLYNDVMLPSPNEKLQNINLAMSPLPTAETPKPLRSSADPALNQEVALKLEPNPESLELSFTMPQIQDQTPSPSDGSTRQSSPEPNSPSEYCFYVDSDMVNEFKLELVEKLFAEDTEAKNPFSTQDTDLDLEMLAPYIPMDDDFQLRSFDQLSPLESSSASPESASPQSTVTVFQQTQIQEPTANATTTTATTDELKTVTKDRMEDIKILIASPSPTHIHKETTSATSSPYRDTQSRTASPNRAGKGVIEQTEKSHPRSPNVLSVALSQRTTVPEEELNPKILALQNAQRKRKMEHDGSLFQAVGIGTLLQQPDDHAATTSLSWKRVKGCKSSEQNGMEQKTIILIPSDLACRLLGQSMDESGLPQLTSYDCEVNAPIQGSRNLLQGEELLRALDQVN
Sequence of Hepatocyte nuclear factor 3-beta (Homo sapiens) (Q9Y261 whole entry, looked up): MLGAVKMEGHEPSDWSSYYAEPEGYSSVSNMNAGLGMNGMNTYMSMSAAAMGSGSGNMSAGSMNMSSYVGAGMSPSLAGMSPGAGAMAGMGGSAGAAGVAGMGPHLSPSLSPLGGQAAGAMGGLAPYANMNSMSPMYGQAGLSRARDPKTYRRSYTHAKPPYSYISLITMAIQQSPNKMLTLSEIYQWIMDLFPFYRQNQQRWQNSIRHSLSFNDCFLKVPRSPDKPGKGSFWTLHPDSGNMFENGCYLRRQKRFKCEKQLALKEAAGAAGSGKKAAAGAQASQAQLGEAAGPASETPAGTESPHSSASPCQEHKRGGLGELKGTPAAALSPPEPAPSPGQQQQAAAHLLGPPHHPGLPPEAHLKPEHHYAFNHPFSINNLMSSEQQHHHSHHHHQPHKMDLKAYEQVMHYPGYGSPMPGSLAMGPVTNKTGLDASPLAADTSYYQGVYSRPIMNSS

For `COC(=O)c1c(Cl)c(Cl)c(C(=O)OC)c(Cl)c1Cl`, the outcome in assay [1], in assay [2], in assay [3], in assay [4], in assay [5] and in assay [6] was inactive. Further, the compound was classed as inactive in [7], in assay [8], in assay [9], in assay [10], in assay [11] and in assay [12]. Besides, the compound was called inactive in [13], in assay [14], in assay [15], in assay [16], in assay [17] and in [18]. In addition, the outcome in assay [19] and in assay [20] was inactive.
As usually defined, the AC50 is the concentration at which the activity in the assay is half-maximal. Regarding `COc1ccc2sc(C(=O)Nc3nnn[nH]3)c(OC(C)C)c2c1`, the call in [2], in assay [4], in assay [6], in [7], in assay [8] and in assay [9] was inactive. Also, the outcome in assay [10], in assay [12], in assay [15], in assay [17], in [18] and in assay [20] was inactive. Also, the AC50 in assay [3] is 146 µM (active); in assay [5], 25.7 µM (active); in assay [11], 67.6 µM (active); in assay [13], 44.1 µM (active); in assay [16] it was 149 µM (active); in assay [19], 91.1 µM (active).
Take `CC1=CC(=O)CC(C)(C)C1`: the result in [1], in assay [2], in assay [3], in [4], in assay [6] and in assay [7] was inactive. The outcome in assay [8], in assay [9], in [10], in [12], in [13] and in [15] was inactive. The result in [16], in assay [17] and in assay [19] was inactive.
Turning to `CC[C@H]1CC[C@H](NCc2cc3c(cc2OC)[C@H]2C[C@H]2C(=O)N3C)[C@H](c2ccccc2)N1`, the compound was called inactive in [2], in assay [4], in [5], in assay [7], in assay [9] and in assay [10]. The call in [14], in [15], in [16] and in [17] was inactive. Also, the AC50 is 71.3 µM (active) in assay [3]; 100 µM (active) in [6]; 100 µM (active) in [8]; 69 µM (active) in assay [12]; 80.9 µM (active) in [13]; 71.5 µM (active) in assay [18]. The AC50 in [19] was 114 µM (active).
Consider `CCCCCCCCCCCCc1ccccc1`, for which the result in [1], in assay [2], in assay [3], in assay [4], in [6] and in assay [7] was inactive. Further, the compound was classed as inactive in assay [8], in assay [9], in assay [10], in assay [11], in assay [13] and in [15]. Moreover, the result in assay [16], in assay [17], in [18], in assay [19] and in [20] was inactive.
Turning to `CC[C@H](C)C(=O)O[C@H]1C[C@@H](C)C=C2C=C[C@H](C)[C@H](CC[C@@H]3C[C@@H](O)CC(=O)O3)[C@H]21`, the outcome in assay [2], in [3], in [4], in [6], in assay [7] and in assay [8] was inactive. For the same compound, the compound was called inactive in assay [9], in assay [10], in [11], in assay [12], in [13] and in assay [14]. Also, the compound was classed as inactive in assay [15], in assay [16], in assay [17], in assay [18] and in assay [20]. For the same compound, the AC50 in assay [5] is 8.11 µM (active); in assay [19], 10.5 µM (active).
For `CNCc1ccc(NC(=O)c2c[nH]c3c2C(=O)CCC3)cc1`, the outcome in [1], in assay [2], in assay [3], in assay [4], in [6] and in assay [7] was inactive. The compound was called inactive in assay [8], in [9], in assay [10], in assay [12], in assay [14] and in assay [15]. In addition, the result in assay [16], in [17], in [18], in assay [19] and in assay [20] was inactive. Also, the AC50 in assay [13] is 71.1 µM (active).
